ChEMBL document CHEMBL1961873, “Compounds: GSK PKIS; Assays: Nanosyn kinase panel” (2012)

Tests used:
[1] = target: T1, Inhibitor of nuclear factor kappa-B kinase subunit epsilon (Homo sapiens) (UniProt Q14164); details: at 1 µM;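 further: reported values are averaged percent inhibition figures against human IKKε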
T1 sequence (whole entry): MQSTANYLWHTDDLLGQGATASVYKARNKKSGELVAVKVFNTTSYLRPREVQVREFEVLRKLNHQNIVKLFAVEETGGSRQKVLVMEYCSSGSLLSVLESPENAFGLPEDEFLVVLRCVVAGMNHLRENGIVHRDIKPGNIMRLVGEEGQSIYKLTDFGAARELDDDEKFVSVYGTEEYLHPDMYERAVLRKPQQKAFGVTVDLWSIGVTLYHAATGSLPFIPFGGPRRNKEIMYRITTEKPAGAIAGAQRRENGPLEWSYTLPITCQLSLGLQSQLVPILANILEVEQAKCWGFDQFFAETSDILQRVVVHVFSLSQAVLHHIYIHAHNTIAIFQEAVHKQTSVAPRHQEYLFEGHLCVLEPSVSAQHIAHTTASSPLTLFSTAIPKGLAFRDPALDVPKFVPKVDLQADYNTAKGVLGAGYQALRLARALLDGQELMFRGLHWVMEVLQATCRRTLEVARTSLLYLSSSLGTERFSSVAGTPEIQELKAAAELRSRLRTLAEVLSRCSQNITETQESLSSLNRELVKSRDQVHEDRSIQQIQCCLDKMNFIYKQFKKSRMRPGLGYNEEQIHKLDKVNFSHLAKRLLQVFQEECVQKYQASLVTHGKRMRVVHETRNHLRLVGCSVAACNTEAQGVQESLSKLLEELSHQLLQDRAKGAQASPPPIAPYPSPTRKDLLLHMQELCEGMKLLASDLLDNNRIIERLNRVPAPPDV

[2] = target: T2, Serine/threonine-protein kinase Nek1 (Homo sapiens) (UniProt Q96PY6); details: at 0.1 µM
T2 sequence (whole entry): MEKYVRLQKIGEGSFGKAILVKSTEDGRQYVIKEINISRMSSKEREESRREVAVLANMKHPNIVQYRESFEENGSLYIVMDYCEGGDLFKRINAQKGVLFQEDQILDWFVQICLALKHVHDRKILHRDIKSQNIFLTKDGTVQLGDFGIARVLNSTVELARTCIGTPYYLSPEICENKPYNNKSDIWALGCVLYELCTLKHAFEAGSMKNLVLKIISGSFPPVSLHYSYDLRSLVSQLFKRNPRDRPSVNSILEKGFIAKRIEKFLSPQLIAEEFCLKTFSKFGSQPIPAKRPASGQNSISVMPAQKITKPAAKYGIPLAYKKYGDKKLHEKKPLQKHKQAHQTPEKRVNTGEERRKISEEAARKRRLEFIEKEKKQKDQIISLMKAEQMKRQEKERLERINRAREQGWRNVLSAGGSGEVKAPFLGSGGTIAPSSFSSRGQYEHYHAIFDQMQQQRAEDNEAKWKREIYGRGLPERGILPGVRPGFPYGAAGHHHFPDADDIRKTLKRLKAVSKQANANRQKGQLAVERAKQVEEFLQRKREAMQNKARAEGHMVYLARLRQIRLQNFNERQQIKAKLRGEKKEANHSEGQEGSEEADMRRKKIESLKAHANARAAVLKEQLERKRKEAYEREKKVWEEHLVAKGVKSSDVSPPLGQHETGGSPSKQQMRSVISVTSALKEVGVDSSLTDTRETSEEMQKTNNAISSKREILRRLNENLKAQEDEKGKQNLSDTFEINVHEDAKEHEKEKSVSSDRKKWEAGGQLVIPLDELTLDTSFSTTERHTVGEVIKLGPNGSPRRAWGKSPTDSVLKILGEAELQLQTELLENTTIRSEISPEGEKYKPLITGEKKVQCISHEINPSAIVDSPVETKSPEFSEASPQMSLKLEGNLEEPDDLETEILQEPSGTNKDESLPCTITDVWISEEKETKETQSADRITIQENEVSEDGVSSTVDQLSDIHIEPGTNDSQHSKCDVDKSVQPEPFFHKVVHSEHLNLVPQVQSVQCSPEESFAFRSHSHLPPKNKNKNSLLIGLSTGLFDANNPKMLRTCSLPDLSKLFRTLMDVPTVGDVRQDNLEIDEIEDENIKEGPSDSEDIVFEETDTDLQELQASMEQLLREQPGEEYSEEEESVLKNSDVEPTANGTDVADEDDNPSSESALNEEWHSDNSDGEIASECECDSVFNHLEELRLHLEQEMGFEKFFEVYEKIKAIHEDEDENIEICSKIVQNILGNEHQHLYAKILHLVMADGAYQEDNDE

[3] = target: T2, Serine/threonine-protein kinase Nek1 (Homo sapiens); details: at 1 µM
[4] = target: T3, Serine/threonine-protein kinase Nek2 (Homo sapiens) (UniProt P51955); details: at 0.1 µM
T3 sequence (whole entry): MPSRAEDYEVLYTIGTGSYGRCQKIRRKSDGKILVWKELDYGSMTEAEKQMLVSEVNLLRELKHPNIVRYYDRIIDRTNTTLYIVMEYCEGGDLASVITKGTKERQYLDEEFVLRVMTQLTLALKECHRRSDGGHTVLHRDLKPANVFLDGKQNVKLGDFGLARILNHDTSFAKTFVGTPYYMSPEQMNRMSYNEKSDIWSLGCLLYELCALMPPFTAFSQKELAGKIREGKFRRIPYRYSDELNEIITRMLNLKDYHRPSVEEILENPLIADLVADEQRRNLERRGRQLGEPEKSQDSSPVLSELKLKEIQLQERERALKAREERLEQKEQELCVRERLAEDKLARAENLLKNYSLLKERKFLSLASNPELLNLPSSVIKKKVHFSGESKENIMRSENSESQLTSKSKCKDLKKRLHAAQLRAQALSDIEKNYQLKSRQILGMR

[5] = target: T3, Serine/threonine-protein kinase Nek2 (Homo sapiens); details: at 1 µM
[6] = target: Serine/threonine-protein kinase Nek6 (Homo sapiens) (UniProt Q9HC98); details: at 0.1 µM
[7] = target: Serine/threonine-protein kinase Nek6 (Homo sapiens) (UniProt Q9HC98); details: at 1 µM
[8] = target: Serine/threonine-protein kinase Nek7 (Homo sapiens) (UniProt Q8TDX7); details: at 0.1 µM
[9] = target: Serine/threonine-protein kinase Nek7 (Homo sapiens) (UniProt Q8TDX7); details: at 1 µM
[10] = target: T4, Serine/threonine-protein kinase Nek9 (Homo sapiens) (UniProt Q8TD19); details: at 0.1 µM;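 further: reported value is the mean percent inhibition of NEK9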
T4 sequence (whole entry): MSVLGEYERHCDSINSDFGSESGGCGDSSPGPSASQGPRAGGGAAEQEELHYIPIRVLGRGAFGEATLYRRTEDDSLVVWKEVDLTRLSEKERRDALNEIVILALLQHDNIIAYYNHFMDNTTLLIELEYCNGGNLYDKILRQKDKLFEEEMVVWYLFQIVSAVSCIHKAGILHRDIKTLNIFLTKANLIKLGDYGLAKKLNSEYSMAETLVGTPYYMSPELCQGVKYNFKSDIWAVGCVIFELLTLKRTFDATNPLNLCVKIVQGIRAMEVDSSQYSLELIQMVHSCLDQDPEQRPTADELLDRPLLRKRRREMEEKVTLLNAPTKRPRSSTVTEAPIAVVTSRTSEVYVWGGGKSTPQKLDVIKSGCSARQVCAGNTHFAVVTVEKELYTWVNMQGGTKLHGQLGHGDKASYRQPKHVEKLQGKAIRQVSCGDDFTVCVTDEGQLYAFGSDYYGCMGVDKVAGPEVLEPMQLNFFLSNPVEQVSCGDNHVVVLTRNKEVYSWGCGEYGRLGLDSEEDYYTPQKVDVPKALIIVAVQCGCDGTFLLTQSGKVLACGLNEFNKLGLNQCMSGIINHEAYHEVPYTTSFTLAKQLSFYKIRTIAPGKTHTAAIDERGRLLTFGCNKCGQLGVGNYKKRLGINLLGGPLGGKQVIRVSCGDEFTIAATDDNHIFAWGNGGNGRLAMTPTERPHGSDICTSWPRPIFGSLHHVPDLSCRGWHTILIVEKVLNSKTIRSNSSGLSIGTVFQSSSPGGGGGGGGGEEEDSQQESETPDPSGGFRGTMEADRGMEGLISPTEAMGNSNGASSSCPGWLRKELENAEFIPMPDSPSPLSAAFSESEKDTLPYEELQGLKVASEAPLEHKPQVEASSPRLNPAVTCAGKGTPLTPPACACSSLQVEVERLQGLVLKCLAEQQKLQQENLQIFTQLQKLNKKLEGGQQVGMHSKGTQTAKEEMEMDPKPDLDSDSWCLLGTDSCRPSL

Sequence of Serine/threonine-protein kinase Nek7 (Homo sapiens) (Q8TDX7 whole entry, looked up): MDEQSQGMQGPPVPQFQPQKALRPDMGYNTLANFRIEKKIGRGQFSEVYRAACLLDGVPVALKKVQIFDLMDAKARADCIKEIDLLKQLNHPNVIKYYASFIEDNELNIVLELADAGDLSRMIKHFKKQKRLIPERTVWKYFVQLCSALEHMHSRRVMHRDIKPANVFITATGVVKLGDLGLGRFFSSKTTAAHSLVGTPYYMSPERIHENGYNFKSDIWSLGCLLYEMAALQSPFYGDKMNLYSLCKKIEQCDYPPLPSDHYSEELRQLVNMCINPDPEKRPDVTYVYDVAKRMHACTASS
Sequence of Serine/threonine-protein kinase Nek6 (Homo sapiens) (Q9HC98 whole entry): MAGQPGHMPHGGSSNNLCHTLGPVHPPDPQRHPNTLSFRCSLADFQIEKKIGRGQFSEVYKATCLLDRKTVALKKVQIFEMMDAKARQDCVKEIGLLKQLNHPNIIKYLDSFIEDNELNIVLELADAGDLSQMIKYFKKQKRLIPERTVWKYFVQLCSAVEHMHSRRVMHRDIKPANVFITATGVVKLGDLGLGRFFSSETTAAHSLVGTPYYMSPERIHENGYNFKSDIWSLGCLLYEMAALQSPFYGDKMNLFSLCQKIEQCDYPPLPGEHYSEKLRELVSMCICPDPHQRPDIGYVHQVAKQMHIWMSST

SMILES	inhibition [1]	inhibition [2]	inhibition [3]	inhibition [4]	inhibition [5]	inhibition [6]	inhibition [7]	inhibition [8]	inhibition [9]	inhibition [10]
Cc1c2ccc(N(C)c3ccnc(Nc4cccc(S(N)(=O)=O)c4)n3)cc2nn1C	6.19%	3.11%	4.82%	6.4%	19.9%	0.7%	0.72%	5.3%	3.13%	9.14%
NS(=O)(=O)c1ccc(N/N=C2\C(=O)Nc3ccc(C(=O)NCc4ccncc4)cc32)cc1	49.1%	1.96%	4.03%	4.39%	3.78%	3.86%	5.08%	3.8%	4.4%	9.13%
O=C(Nc1n[nH]c2nnc(-c3cccnc3)cc12)C1CC1	0.84%	0.17%	1.72%	0.71%	-2.27%	-0.09%	-0.1%	0.09%	1.6%	7.25%
CCOc1ccc2c(-c3ccnc(Nc4cc(OC)cc(C(F)(F)F)c4)n3)cnn2n1	26.5%	1.06%	2.42%	1.26%	0.94%	-0.49%	1.7%	2.79%	2.42%	3.87%
Cc1ccc(-c2cc3c(NC(=O)C4CC4)ncnc3o2)cc1	6.07%	1.85%	3.91%	4.58%	4.89%	3.4%	0.29%	3.17%	3.35%	3.07%
CCN1CCC(C(=O)Nc2n[nH]c3nnc(-c4cccc(F)c4F)cc23)CC1	-0.18%	-1.35%	-0.79%	-0.66%	-0.65%	1.25%	-1.06%	-0.06%	-1.15%	4.77%
CN1CCC(n2cnc(-c3ccc(F)cc3)c2-c2ccnc(NCCO)n2)CC1	9.51%	2.52%	3.44%	5.2%	5.72%	3.54%	5.15%	2.96%	3.39%	5.09%
NS(=O)(=O)c1ccc(N/N=C2\C(=O)Nc3cccc(CCc4ccncc4)c32)cc1	3.03%	2.1%	1.7%	1.25%	0.63%	-2.2%	-0.1%	0.71%	0.86%	2.93%
COc1ccc(-c2nn3ncccc3c2-c2ccnc(Nc3ccc(F)c(F)c3)n2)cc1	88.2%	1.08%	2.15%	3.89%	2.89%	3.33%	5.18%	3.7%	4.42%	7.45%
Cn1c(-c2nonc2N)nc2cnccc21	6.44%	1.82%	3.22%	4.27%	3.27%	3.89%	-0.49%	3.76%	3.15%	12.2%
CS(=O)(=O)CCNCc1ccoc1-c1ccc2ncnc(Nc3ccc(OCc4ccccc4)cc3)c2c1	0.42%	0.71%	2.1%	1.71%	0.9%	1.71%	0.7%	0.9%	1.09%	-0.36%
COc1ccc(Nc2ncc(-c3ccccc3)o2)cc1OC	4.37%	0.52%	5.19%	0.8%	2.25%	0.31%	-2.42%	1.23%	0.83%	-0.52%
N#Cc1cccc(Nc2ncc(-c3ccccc3)o2)c1	6.35%	1.6%	2.44%	2.51%	0.06%	1.87%	5.4%	2.82%	1.01%	8.32%
CN(C)CCNC(=O)Nc1ccc(N(C)c2ccnc(Nc3ccc(CS(C)(=O)=O)cc3)n2)cc1	6.21%	0.66%	2.81%	5.18%	-2.7%	3.4%	3.93%	3.07%	2.78%	0.16%
COc1cccc(Nc2nccc(-c3cnn4ncccc34)n2)c1	18.1%	3.3%	18.3%	4.5%	5.64%	3.79%	1.04%	-0.48%	4.19%	10.7%
c1cnn2ncc(-c3ccnc(NCCCN4CCOCC4)n3)c2c1	13.4%	1.91%	0.27%	4.15%	4.3%	0.45%	2.66%	5.96%	1.47%	14.8%
